Many of the other results were omitted from the sample, so hits are more common in it than they were.
GIRK2 act = Activators of human GIRK2-containing channels. HEK293 GIRK2/NPY4 cells, thallium flux fluorescence. activation (% efficacy), % for hits at 37.5 µM. 34,000 tested, under 10 active. AID 1259324;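 active = primary screen hit, no activity in plain HEK293 cells, and in GIRK2-only cells above 5% efficacy rising with concentration; inactive = the rest, including fluorescent compounds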;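 also: efficacy is normalized control-subtracted fluorescence 15 s after thallium addition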
GluA2 TARP mod = GluA2-stargazin AMPA receptor complex modulation. O88602+P19491. HEK293 GluA2+stargazin, membrane potential dye (FDSS), glutamate EC50; hits were called plate by plate, in both directions. calls only at 30 µM. 40,000 compounds, 3.5% hits. AID 1259245;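 active = any of four per-well response measures lying three or more SD from its plate-wide compound average, in either direction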
Target sequence (O88602 whole entry, looked up): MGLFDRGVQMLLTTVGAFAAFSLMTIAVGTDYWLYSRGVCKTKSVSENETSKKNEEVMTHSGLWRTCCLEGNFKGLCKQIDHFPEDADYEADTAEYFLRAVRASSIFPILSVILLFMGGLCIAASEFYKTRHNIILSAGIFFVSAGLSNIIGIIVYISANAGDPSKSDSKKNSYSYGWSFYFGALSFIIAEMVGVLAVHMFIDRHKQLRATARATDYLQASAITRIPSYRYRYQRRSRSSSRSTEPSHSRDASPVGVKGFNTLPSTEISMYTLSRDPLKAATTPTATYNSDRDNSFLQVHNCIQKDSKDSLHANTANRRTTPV
Target sequence (P19491 whole entry, looked up): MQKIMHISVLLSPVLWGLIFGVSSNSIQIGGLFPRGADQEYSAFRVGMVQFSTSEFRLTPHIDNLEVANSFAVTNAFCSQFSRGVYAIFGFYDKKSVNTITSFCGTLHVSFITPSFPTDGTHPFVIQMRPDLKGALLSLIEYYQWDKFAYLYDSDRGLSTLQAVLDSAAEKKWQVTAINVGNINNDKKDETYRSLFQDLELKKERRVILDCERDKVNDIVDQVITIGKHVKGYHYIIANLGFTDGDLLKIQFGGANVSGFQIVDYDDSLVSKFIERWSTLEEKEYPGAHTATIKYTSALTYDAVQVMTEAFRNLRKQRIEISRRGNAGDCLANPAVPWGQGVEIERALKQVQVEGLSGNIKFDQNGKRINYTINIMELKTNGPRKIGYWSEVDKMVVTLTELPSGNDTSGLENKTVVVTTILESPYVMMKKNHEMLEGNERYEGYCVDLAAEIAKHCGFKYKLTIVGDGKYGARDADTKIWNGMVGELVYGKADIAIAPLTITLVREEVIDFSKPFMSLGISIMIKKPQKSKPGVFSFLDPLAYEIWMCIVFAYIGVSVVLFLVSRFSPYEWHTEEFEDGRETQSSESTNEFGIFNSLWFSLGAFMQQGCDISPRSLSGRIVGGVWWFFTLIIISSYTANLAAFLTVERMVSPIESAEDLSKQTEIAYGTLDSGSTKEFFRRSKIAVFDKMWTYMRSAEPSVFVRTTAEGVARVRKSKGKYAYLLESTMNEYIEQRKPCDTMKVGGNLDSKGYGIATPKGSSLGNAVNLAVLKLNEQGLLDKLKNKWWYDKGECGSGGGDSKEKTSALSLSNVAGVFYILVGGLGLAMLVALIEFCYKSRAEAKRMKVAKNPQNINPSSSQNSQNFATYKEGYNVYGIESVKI
Numbers without * were called inactive; i = inactive; · = no result shown; + = active, no number; ! = a repeat was not active.

SMILES	GIRK2 act	GluA2 TARP mod
O=C(COc1ccc(F)cc1)NCCS(=O)(=O)N1CCN(Cc2ccccc2)CC1	i	i
COc1ccc(-c2csc(CN3CCN(C(=O)c4ccco4)CC3)n2)cc1	·	i
Cc1cn2c3c(=O)[nH]c(=O)n(C)c3nc2n1CCCN1CCOCC1	i	+
CC(=O)c1cccc(NC(=O)CCc2csc(NS(=O)(=O)c3ccccc3)n2)c1	i	+
O=S(=O)(NCc1ccccn1)c1c(Cl)cccc1Cl	i	i
CN(C)C(CNC(=O)c1c(F)cccc1F)c1cccc2ccccc12 (stereo not drawn)	·	+
Cc1ccc(NC(=O)Cn2c(=O)n(C3CC3)c(=O)c3nscc32)c(C)c1	i	i
O=C(NCCOc1ccccc1)c1cc(Cl)ccc1[N+](=O)[O-]	i	i
CCOC(=O)c1scc(-c2ccc(C)cc2)c1S(=O)(=O)Nc1ccc2c(c1)OCCO2	i	+
Cc1ccnc(NS(=O)(=O)c2ccc(NC(=O)c3nc(-c4cnccn4)no3)cc2)n1	i	i
CCOc1ccc(Cl)cc1S(=O)(=O)NCc1ccccn1	·	i
O=C(C1CCCO1)N1CCc2cc(S(=O)(=O)NC3CCCC3)ccc21 (stereo not drawn)	i	i
COc1cc(NC(=O)Cn2cnc3ccccc32)c2ncccc2c1	i	i
Cn1ccnc1N1CCN(C(=O)C2CC(=O)N(c3ccc(Cl)cc3)C2)CC1 (stereo not drawn)	i	i
COc1ccc(-c2nnc3ccc(OCCNC(=O)c4ccccc4)nn23)cc1OC	i	i
COc1ccc(-c2ccc(=O)n(CCNS(=O)(=O)c3cc(C)c(C)cc3C)n2)cc1	·	+
CCOc1c(C)cc(S(=O)(=O)NCCCCN2CCOC(c3ccccc3)C2)cc1C (stereo not drawn)	i	·
Cc1cc(C)c(NC2=C/C(=N/S(=O)(=O)c3cccs3)c3ccccc3C2=O)c(C)c1	·	+
CCOc1cn(-c2ccc(F)cc2)nc1C(=O)N1c2ccccc2CC1C (stereo not drawn)	i	+
COc1ccc(Cl)cc1NC(=O)CCc1c(C)nn(-c2nc(C)cc(=O)[nH]2)c1C	i	i
O=C(Cn1c(=O)n(C2CC2)c(=O)c2nscc21)Nc1ccc(F)c(Cl)c1	i	+
COc1ccc(CCS(=O)(=O)NCC2CCN(Cc3cccs3)CC2)cc1	i	·
Cc1ccc([N+](=O)[O-])cc1NC(=O)c1ccc(=O)n(Cc2ccccc2)c1	i	i
CCOCC(=O)NCC1CCN(C(=O)Nc2ccccc2OC)CC1	i	i
CSc1ccccc1NC(=O)Cc1csc(NC(=O)c2ccc[nH]c2=O)n1	i	i
SMILES	GIRK2 act	GluA2 TARP mod
CCOc1ccc2ccccc2c1C(=O)NCCc1ccsc1	i	+
O=C(Cc1ccccc1Cl)Nc1ccc2c(c1)N(S(=O)(=O)c1ccc(F)cc1)CCC2	i	i
O=C(NCCCn1cccc1)c1c(F)cccc1F	i	+
CC(=O)NS(=O)(=O)c1ccc(NC(=O)c2csc(-c3cnccn3)n2)cc1	i	+
COCCn1c(=O)c2c(nc3n2CC(C)CN3c2ccc(Oc3ccccc3)cc2)n(C)c1=O (stereo not drawn)	·	i
COc1nn(C)cc1C(=O)NCC(O)c1ccc(C(F)(F)F)cc1 (stereo not drawn)	i	·
CC1CCCC(C)N1S(=O)(=O)c1c(F)cccc1F (stereo not drawn)	i	i
CCN(C(=O)Cn1cc(-c2ccccc2)c(N2CCOCC2)n1)c1cccc(C)c1	i	+
CCOC(=O)C(C)Sc1ccnc2c1c(=O)n(C)c(=O)n2C (stereo not drawn)	i	i
COc1ccc(OCC(O)Cn2c(N3CCN(C)CC3)nc3c2c(=O)n(C)c(=O)n3C)cc1 (stereo not drawn)	·	+
CSc1ccccc1C(=O)N1CCN(c2ncnc3c2nnn3-c2ccccc2)CC1	·	i
CCCNC(=O)CCCCn1c(=O)c2ccccc2n(CC(=O)NCc2ccc(F)cc2)c1=O	i	+
CCN1CCc2c(sc(NC(=O)c3ccc(OC)c(OC)c3)c2-c2nc3ccccc3s2)C1	·	+
O=C(c1cc(=O)c2ccccc2o1)N(C(=O)N1CCCCC1)c1ccc(Cl)cc1	·	+
CCOC(=O)N1CCc2c(sc(NC(=O)c3cc(C)n(CC)n3)c2C(N)=O)C1	i	·
COC(=O)C1=C(CS(=O)(=O)c2cccs2)NC(=O)NC1c1ccccc1 (stereo not drawn)	·	i
Cc1ccc(S(=O)(=O)N2CCC(C(=O)Nc3nc(-c4ccc5c(c4)OCCO5)cs3)CC2)cc1	i	i
O=C(c1ccc2c(c1)OCCO2)N(CCCn1ccnc1)c1nc2c(F)cccc2s1	i	i
COC(=O)c1ccc(NC(=O)c2cc(=O)c(OC)co2)cc1	i	i
Cc1ccc(OCCCCn2c(CNC(=O)c3ccco3)nc3ccccc32)cc1	i	·
COC(=O)c1ccc(C(=O)Nc2sc3c(c2-c2nc4ccccc4s2)CCN(C(C)C)C3)cc1	·	i
CCCc1ccc(S(=O)(=O)NCC2CCN(Cc3ccco3)CC2)cc1	i	+
Cc1nnc(NC(=O)Cc2csc(Nc3ccccc3)n2)s1	i	+
CCOc1ccc(-n2nnnc2SC(C)C(=O)Nc2cc(C)on2)cc1 (stereo not drawn)	·	+
Cc1cc(C)n(-c2ccc(N3CCN(C(=O)COc4ncccn4)CC3)nn2)n1	i	·
SMILES	GIRK2 act	GluA2 TARP mod
O=C(Nc1cc(-c2ccccc2)nn1CCO)c1ccco1	i	i
O=S(=O)(c1cccs1)N1CCN(c2ccc(-c3ccccc3)nn2)CC1	i	i
CC(C)c1ccc(Cn2c(C3CC(=O)N(C(C)(C)C)C3)nc3ccccc32)cc1 (stereo not drawn)	·	i
COc1cc(NC(=O)Nc2ccc(CN3CCN(C)CC3)cc2)cc(OC)c1OC	i	i
O=C(NCC(O)(c1ccco1)C1CC1)C(=O)Nc1ccc2c(c1)OCCO2 (stereo not drawn)	i	i
CCOc1ccc(C(=O)Nc2cc(C(=O)N3CCCCCC3)cn(C)c2=O)cc1OCC	·	i
O=S(=O)(NCC1CCN(Cc2cccs2)CC1)c1ccc2c(c1)OCCO2	i	·
CCc1cccc(OCC(O)Cn2c(N3CCCCC3)nc3c2c(=O)n(C)c(=O)n3C)c1 (stereo not drawn)	·	i
CCc1nc(SCC(=O)N(CC)CC)c(C#N)c2c1CCCC2	·	+
COCCn1c(=NC(=O)c2cc(C)no2)sc2cc(OC)ccc21	i	i
Cc1cn2c3c(=O)n(Cc4ccccc4F)c(=O)n(C)c3nc2n1CCCN(C)C	i	+
COc1ccc(OC)c(S(=O)(=O)Nc2ccc3c(c2)CCCN3S(=O)(=O)c2ccccc2)c1	·	i
CC(=O)c1ccc(NC(=O)CSc2ncc(S(=O)(=O)c3ccc(Cl)s3)c(N)n2)cc1	i	i
O=C(COc1ccccc1)NCCOc1ccc2nnc(-c3cccc(F)c3)n2n1	·	i
CCC(C(=O)NCCOc1ccc2nnc(-c3ccc(OC)cc3)n2n1)c1ccccc1 (stereo not drawn)	i	i
COc1ccc(N(C)S(=O)(=O)c2ccsc2-c2nc(-c3ccc(SC)cc3)no2)cc1	i	+
O=C(C1=COCCO1)N(CCN1CCOCC1)c1nc2ccccc2s1	·	i
O=C(CS(=O)(=O)Cc1ccccc1)Nc1nc(-c2cc([N+](=O)[O-])cs2)cs1	i	i
CC1CCN(C(=O)CSc2ccnc3c2c(=O)n(C)c(=O)n3C)CC1	·	i
Cc1cc(C(=O)N2CCOCC2)nn1CC(=O)Nc1ccc2c(c1)OCCO2	i	i
